Our source for the Potency values is PubChem BioAssay (NCATS).

Results filed as inconclusive are left out. A call without a number means that no potency is given here. Active and inactive are the calls of the source. Calls follow the shape of the dose curve; as a rule, active = well fitted inhibition curve with a large enough effect; inconclusive = small, poorly fitted or top-dose-only effect; inactive = no such curve, though single readings can be large or run the other way.
Potency is read from the fitted curve at half-maximal effect.

A short description of the first experiment: BET inhibitor-based combinations targeting novel dependencies in MECOM-rearranged (r) AML: MV-4-11 cell line (AID 2202233). Also: nearly all actives have a fitted effect of over 45% in size. Particulars: MV-4-11 AML viability, CellTiter-Glo luminescence, 48 h; series mostly up to 46 µM. Put shortly: (§1)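 First, 500 cells per well were seeded; next, drugs were pinned as 11-point doses; then plates sat 48 hr in the incubator; finally CellTiter-Glo was added and luminescence read, with AUC and Z-AUC computed.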
With `CCCc1c(OCCCOc2ccc(OCC(=O)O)cc2)ccc(C(C)=O)c1O`, the Potency result is “inactive”.

As for `COc1ccc2[nH]cc(CCNC(C)=O)c2c1`, the Potency result is “inactive”.

Take `CCC(C)N(C)C(=O)c1cc2ccccc2c(-c2ccccc2Cl)n1` (stereo not given): the Potency entry is “inactive”.

As to `CC(C)NCC(O)c1ccc(NS(C)(=O)=O)cc1` (stereo not given), the Potency entry is “inactive”.

Regarding `COc1ccc(C2CNC(=O)C2)cc1OC1CCCC1` (stereo not given), the Potency result was “inactive”.

For the molecule `O=C1CCC(N2C(=O)c3ccccc3C2=O)C(=O)N1` (stereo not given), the Potency result is “inactive”.

Take `Nc1ncnc2c1ncn2[C@@H]1O[C@H](CO)[C@@H](O)[C@H]1O`: the Potency entry is “inactive”.

Turning to `O=c1[nH]cc(F)c(=O)[nH]1`, the Potency is 6.61 µM (active).

With `Cc1cccc(-c2[nH]ncc2-c2ccc3ncccc3n2)n1`, the Potency result was “inactive”.

`CCn1cc(C(=O)O)c(=O)c2cc(F)c(N3CCNC(C)C3)c(F)c21` (stereo not given): the Potency entry is “inactive”.

Consider `Nc1nc2c(ncn2COC(CO)CO)c(=O)[nH]1`, for which the Potency entry was “inactive”.

Consider `CC(C)NCC(O)COc1ccc(CCOCC2CC2)cc1` (stereo not given), for which the Potency result is “inactive”.

As to `O=C(O)C1CCCN(CCC=C(c2ccccc2)c2ccccc2)C1` (stereo not given), the Potency entry is “inactive”.

As to `NS(=O)(=O)c1cc2c(cc1Cl)NC=NS2(=O)=O`, the Potency entry is “inactive”.

Turning to `CCN(CC)CCNC(=O)c1c(C)[nH]c(/C=C2\C(=O)Nc3ccc(F)cc32)c1C`, the Potency is 0.0468 µM (active).

Regarding `CN(C)C(=O)C(CCN1CCC(O)(c2ccc(Cl)cc2)CC1)(c1ccccc1)c1ccccc1`, the Potency was 20.9 µM (active).

Consider `CCOC(=O)C(C)(C)Oc1ccc(Cl)cc1`, for which the Potency entry is “inactive”.

As to `COc1cccc(-c2cc(=O)c3ccccc3o2)c1N`, the Potency was 20.9 µM (active).

In the case of `C[C@@H](c1ncncc1F)[C@](O)(Cn1cncn1)c1ccc(F)cc1F`, the Potency result is “inactive”.

For the molecule `CC12CC3CC(C)(C1)CC(N)(C3)C2`, the Potency result was “inactive”.

For the molecule `CC(C(=O)O)c1cccc(C(=O)c2ccccc2)c1` (stereo not given), the Potency entry was “inactive”.

Regarding `Nc1nnc(-c2cccc(Cl)c2Cl)c(N)n1`, the Potency entry is “inactive”.

Turning to `NC(=O)c1ncn([C@@H]2O[C@H](CO)[C@@H](O)[C@H]2O)n1`, the Potency is 23.5 µM (active).

For the molecule `CC(C)(C)NCC(O)c1ccc(O)c(CO)c1` (stereo not given), the Potency result was “inactive”.

With `COC(=O)Nc1nc2ccc(C(=O)c3cccs3)cc2[nH]1`, the Potency was 0.118 µM (active).

For the molecule `O=C1N(c2ccccc2)c2ccccc2C1(Cc1ccncc1)Cc1ccncc1`, the Potency result was “inactive”.

Take `CCCCNc1cc(C(=O)O)cc(S(N)(=O)=O)c1Oc1ccccc1`: the Potency result is “inactive”.

As to `NCCS(=O)(=O)O`, the Potency entry was “inactive”.

For `Cc1cnc(NC(=O)C2=C(O)c3ccccc3S(=O)(=O)N2C)s1`, the Potency entry is “inactive”.

`Nc1ncn([C@@H]2O[C@H](CO)[C@@H](O)[C@H]2O)c(=O)n1`: the Potency was 3.32 µM (active).

For `Cc1cc(Cl)ccc1OCCCC(=O)NO`, the Potency was 18.6 µM (active).

The nature of the next experiment: BET inhibitor-based combinations targeting novel dependencies in MECOM-rearranged (r) AML: HNT-34 cell line (AID 2202234). Also: nearly all actives have a fitted effect of over 35% in size. Particulars: HNT-34 AML viability, CellTiter-Glo luminescence, 48 h; series mostly up to 46 µM. Summed up:
as §1
In general terms: In ATP-based viability assays light output follows the ATP content of the culture.
Consider `CCCc1c(OCCCOc2ccc(OCC(=O)O)cc2)ccc(C(C)=O)c1O`, for which the Potency entry is “inactive”.

Regarding `COc1ccc2[nH]cc(CCNC(C)=O)c2c1`, the Potency entry is “inactive”.

Turning to `CCC(C)N(C)C(=O)c1cc2ccccc2c(-c2ccccc2Cl)n1` (stereo not given), the Potency result was “inactive”.

In the case of `O=c1c(O)c(-c2ccc(O)cc2O)oc2cc(O)cc(O)c12`, the Potency result is “inactive”.

`CC(C)NCC(O)c1ccc(NS(C)(=O)=O)cc1` (stereo not given): the Potency entry was “inactive”.

With `COc1ccc(C2CNC(=O)C2)cc1OC1CCCC1` (stereo not given), the Potency result was “inactive”.

For `O=C1CCC(N2C(=O)c3ccccc3C2=O)C(=O)N1` (stereo not given), the Potency entry is “inactive”.

Regarding `Nc1ncnc2c1ncn2[C@@H]1O[C@H](CO)[C@@H](O)[C@H]1O`, the Potency entry is “inactive”.

Consider `Cc1cccc(-c2[nH]ncc2-c2ccc3ncccc3n2)n1`, for which the Potency was 20.9 µM (active).

Take `CCn1cc(C(=O)O)c(=O)c2cc(F)c(N3CCNC(C)C3)c(F)c21` (stereo not given): the Potency result is “inactive”.

In the case of `CNC[C@H](O)c1ccc(O)c(O)c1`, the Potency entry is “inactive”.

As for `Nc1nc2c(ncn2COC(CO)CO)c(=O)[nH]1`, the Potency result is “inactive”.

`NCCCCCC(=O)O`: the Potency result was “inactive”.

`CC(C)NCC(O)COc1ccc(CCOCC2CC2)cc1` (stereo not given): the Potency entry is “inactive”.

`O=C(O)C1CCCN(CCC=C(c2ccccc2)c2ccccc2)C1` (stereo not given): the Potency entry is “inactive”.

For the molecule `NS(=O)(=O)c1cc2c(cc1Cl)NC=NS2(=O)=O`, the Potency entry was “inactive”.

For `CCN(CC)CCNC(=O)c1c(C)[nH]c(/C=C2\C(=O)Nc3ccc(F)cc32)c1C`, the Potency is 1.86 µM (active).

As to `CN(C)C(=O)C(CCN1CCC(O)(c2ccc(Cl)cc2)CC1)(c1ccccc1)c1ccccc1`, the Potency was 20.9 µM (active).

Regarding `CCOC(=O)C(C)(C)Oc1ccc(Cl)cc1`, the Potency entry was “inactive”.

For the molecule `CC12CC3CC(C)(C1)CC(N)(C3)C2`, the Potency result was “inactive”.

As for `CC(C(=O)O)c1cccc(C(=O)c2ccccc2)c1` (stereo not given), the Potency result is “inactive”.

As to `Nc1nnc(-c2cccc(Cl)c2Cl)c(N)n1`, the Potency entry was “inactive”.

On to `CNC[C@H](O)c1cccc(O)c1`, for which the Potency result was “inactive”.

For `NC(=O)c1ncn([C@@H]2O[C@H](CO)[C@@H](O)[C@H]2O)n1`, the Potency was 16.6 µM (active).

As for `CC(C)(C)NCC(O)c1ccc(O)c(CO)c1` (stereo not given), the Potency entry was “inactive”.

Take `COC(=O)Nc1nc2ccc(C(=O)c3cccs3)cc2[nH]1`: the Potency is 0.0833 µM (active).

Take `Nc1nc2c(ncn2COCCO)c(=O)[nH]1`: the Potency result was “inactive”.

On to `CCCCNc1cc(C(=O)O)cc(S(N)(=O)=O)c1Oc1ccccc1`, for which the Potency result is “inactive”.

Consider `CCCCS(=N)(=O)CCC(N)C(=O)O` (stereo not given), for which the Potency entry was “inactive”.

Turning to `NC(=O)c1ncn([C@@H]2O[C@H](CO)[C@@H](O)[C@H]2O)c1O`, the Potency result is “inactive”.

Regarding `NCCS(=O)(=O)O`, the Potency entry was “inactive”.

Take `Nc1ncn([C@@H]2O[C@H](CO)[C@@H](O)[C@H]2O)c(=O)n1`: the Potency was 4.68 µM (active).

Take `CN(CCOc1ccc(NS(C)(=O)=O)cc1)CCc1ccc(NS(C)(=O)=O)cc1`: the Potency result is “inactive”.

`Cc1cc(Cl)ccc1OCCCC(=O)NO`: the Potency was 1.48 µM (active).
